Test results reported in PubChem BioAssay AID739 (SRMLSC, 2007).
Screen size: about 98,000 compounds; about 880 (0.9%) were called active. Rule as the data show it: active = inhibition above about 30%; inactive = the rest. This excerpt belongs to a sample that is enriched for actives.

Test: phenotypic screen on post-Golgi transport, primary screen (AID 739);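 also: yeast cells grown in 1536-well plates; yeast grown about 18 h at 30C before absorbance read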
Settings: post-Golgi transport phenotypic cell assay; at 10 µM; active compounds read high

inhibition, active:
Cc1ccc(SC(=O)COc2ccc(C)c(C)c2)cc1 35.3%
Cc1ccc(C2(C(F)(F)F)N=C3Sc4cc(C)cc(C)c4N3C(=O)N2)cc1 (centres undefined) 90.2%
CC(Oc1ccc2ccccc2c1)C(=O)NNC(=S)NC(=O)c1ccco1 (centres undefined) 43%
COc1ccc2c(c1)CCc1c(C(=O)N3CCc4ccccc4C3)noc1-2 40.4%
Cc1ccc(C(=O)c2c(NC(=O)c3ccncc3)sc3c2CCCC3)cc1 97.2%
COc1cccc(-c2cc3nc4c(c(N5CCC6(CC5)OCCO6)n3n2)CCCC4)c1 45.5%
FC(F)(F)COc1nc(N2CCCCC2)nc(N2CCNCC2)n1 33.5%
CC(C)c1ccc(NS(=O)(=O)c2cn(C)c(=O)n(C)c2=O)cc1 76%
CSc1ncccc1C(=O)OCC(=O)N1CCOCC1 31.5%
CCCCC(=O)Nc1nc(C)c(-c2csc(Nc3ccc(Cl)cc3)n2)s1 32.9%
CN(Cc1nc2ccccc2c(=O)[nH]1)Cc1cc(=O)oc2ccc3ccccc3c12 39.3%
O=C(COc1ccc(Br)cc1F)NC1CCN(Cc2ccccc2)CC1 95.3%
O=C(Nc1ccc2ccccc2c1)Nc1ccc2snnc2c1 96.1%
Cc1ccn2cc(-c3nonc3C)cc2c1 37.3%
O=C(NC(Nc1nc2ccc([N+](=O)[O-])cc2s1)(C(F)(F)F)C(F)(F)F)c1ccccc1 102%

inhibition, inactive:
COC(=O)Cc1cc(=O)oc2c(C)c(O)ccc12 -6.64%
COc1ccc2[nH]cc(/C=C(/C#N)S(=O)(=O)c3ccccc3)c2c1 -4.52%
CS(=O)(=O)N(CC(=O)N1CCN(Cc2ccc3c(c2)OCO3)CC1)c1ccc2c(c1)OCO2 6.95%
CCCn1nc2cc(C(=O)NCc3ccccc3)ccc2c1OCC 2.26%
CC1=CC(C)(C)N(C(=O)CSc2nccn2C)c2cc(C)ccc21 5.13%
COc1ccc2ccccc2c1CNCc1ccccn1 0.33%
O=C(O)C1CCCN(S(=O)(=O)c2cccc3cccnc23)C1 (centres undefined) -3.64%
COc1ccc2c(c1)CCc1c(C(=O)N3CCCC3)noc1-2 -1.12%
COc1ccc(CCNS(=O)(=O)c2ccc(Cl)s2)cc1OC -1.32%
O=C(O)CCN=C1CCc2ccccc2N1 2.24%
OC(c1ccccc1)c1nccn1Cc1ccccc1 (centres undefined) -6.53%
Cn1cc(S(=O)(=O)N2CCN(c3ccc(F)cc3)CC2)c(=O)n(C)c1=O -6.58%
CCOc1ccc(-c2c(C)n([O-])c3c([n+]2=O)CCCC3)cc1 0.66%
c1ccc(-c2[nH]ncc2-c2nc3ccccc3[nH]2)cc1 11%
CC(=O)c1ccc(Cc2ncc(C(F)(F)F)cc2Cl)s1 6.38%
N/C(=N\OC(=O)Nc1ccc(Cl)c(Cl)c1)c1ncc(C(F)(F)F)cc1Cl 3.3%
c1ccc2c(CSCc3nc4ccccc4[nH]3)cccc2c1 4.1%
CCCCNC(=S)NNC(=O)c1cc(C)on1 0.65%
CCc1nc2oc3ccccc3c(=O)c2c(=O)n1Cc1ccc(OC)cc1 8.05%
O=C(NC1CCCCC1)C1CCCN(S(=O)(=O)c2cccs2)C1 (centres undefined) -9.88%
CC1CCN(CC(=O)c2c[nH]c3ccccc23)CC1 0%
O=C(NCC1CCCO1)c1ccc2ccccc2n1 (centres undefined) -3.36%
O=C1C2C3C=CC(C4CC34)C2C(=O)N1/N=C/c1ccc(-c2ccccc2[N+](=O)[O-])o1 (centres undefined) 3.37%
CCOc1ccc(OCC)c(NC(=O)CN(C)S(=O)(=O)c2cccc3nsnc23)c1 1.42%
COC(=O)C1CCN(CC(N)=O)CC1 0%
CC(C)c1nc(N2CCOCC2)c(C#N)c2c1COC(C)(C)C2 -8.94%
COC(=O)c1ccc(Cc2ccccc2)o1 8.24%
CC(=O)Nc1cc(C(=O)O)ccc1S(=O)(=O)c1ccc(Cl)cc1 -1.65%
COc1ccc(-c2cc(C(F)(F)F)nc(NCc3cccnc3)n2)cc1 10.4%
COCCNC(=O)COc1ccc(C)c(C)c1 4.17%
CCn1cc(C(=O)N2CCN(Cc3ccc4c(c3)OCO4)CC2)c2cc(OC)c(OC)cc2c1=O -1.13%
COc1ccc(CC(=O)Nc2ccc(-c3nnc(-c4ccc(C)cc4)o3)cc2)cc1 5.17%
COc1cccc(CNc2nc3nc4c(c(=O)n3[nH]2)CCC4)c1 -5.47%
CCOc1ccc(NC(=O)CCS(=O)(=O)c2cccc3nsnc23)cc1 -1.86%
C=CCNC(=O)c1sc(SC)cc1-c1ccc(Cl)cc1 20%
CCN(CC(=O)NC1CCS(=O)(=O)C1)c1nc(-c2cccnc2)nc2ccccc12 (centres undefined) 3.37%
Cc1cc(C(=O)Nc2ccccc2N2CCOCC2)c2ccccc2n1 -2.05%
CCOC(=O)Nc1sc(C(=O)N(C)C)c(C)c1C(=O)OCC 21.1%
COc1cc(/C=N/O)cc(Br)c1OS(=O)(=O)c1ccc(C)cc1 2.99%
CC12c3ccccc3C(c3ccccc31)C1C(=O)N(Cc3cccnc3)C(=O)C12 (centres undefined) 2.75%
Cc1n[nH]c(=O)n1-c1ccc(Oc2ccccc2)cc1 -19.2%
O=C(Nc1ccc(Cl)cc1)c1ccsn1 8.05%
NC(=O)N1CCCC1C(=O)Nc1ccc(Cl)c(Cl)c1 (centres undefined) -3.91%
O=C1N=C2SCCN2/C1=C\c1c(Cl)cccc1Cl -3.72%
O=C(c1cccc(F)c1)N1CCC(O)(c2cccnc2)CC1 1.27%
O=C(COC(=O)c1ccccc1NC(=O)c1ccco1)Nc1ccc2c(c1)OC(F)(F)O2 -2.04%
Cc1ccc(SCC(=O)c2sc(-c3ccccc3)nc2C)cc1 -0.4%
COC(=O)C(NC(=O)c1ccc(OC)cc1)(Nc1ncc(S(=O)(=O)c2ccc([N+](=O)[O-])cc2)s1)C(F)(F)F (centres undefined) 6.99%
COc1cccc(NC(=O)Cc2ccc(C)cc2)c1 24.4%
